# PubChem BioAssay AID493035 (The Scripps Research Institute Molecular Screening Center, 2011)
# The campaign covered roughly 2,000 compounds. About 45 (2%) were called active.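 The calls were made as follows: active = inhibition above the mean of all tested compounds plus 3 SD (cut at about 49% in these data); inactive = the rest.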 The sample as a whole holds a higher share of actives than the screen did.
# Target: Perilipin-5 (Homo sapiens) + 1-acylglycerol-3-phosphate O-acyltransferase ABHD5 (Homo sapiens) (UniProt Q00G26+Q8WTS1)
# Assay: blockers of ABHD5 binding to perilipin-5 – cell lysate, split luciferase complementation, luminescence, NIH validation set, pilot screen (AID 493035);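 also: 0% = DMSO only wells while the 100% control is not stated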
# Conditions: split G. princeps luciferase complementation, lysates, 4 h; at 7.9 µM, stronger effect = higher value
# Sequence of Perilipin-5 (Homo sapiens) + 1-acylglycerol-3-phosphate O-acyltransferase ABHD5 (Homo sapiens) (Q00G26 whole entry, looked up): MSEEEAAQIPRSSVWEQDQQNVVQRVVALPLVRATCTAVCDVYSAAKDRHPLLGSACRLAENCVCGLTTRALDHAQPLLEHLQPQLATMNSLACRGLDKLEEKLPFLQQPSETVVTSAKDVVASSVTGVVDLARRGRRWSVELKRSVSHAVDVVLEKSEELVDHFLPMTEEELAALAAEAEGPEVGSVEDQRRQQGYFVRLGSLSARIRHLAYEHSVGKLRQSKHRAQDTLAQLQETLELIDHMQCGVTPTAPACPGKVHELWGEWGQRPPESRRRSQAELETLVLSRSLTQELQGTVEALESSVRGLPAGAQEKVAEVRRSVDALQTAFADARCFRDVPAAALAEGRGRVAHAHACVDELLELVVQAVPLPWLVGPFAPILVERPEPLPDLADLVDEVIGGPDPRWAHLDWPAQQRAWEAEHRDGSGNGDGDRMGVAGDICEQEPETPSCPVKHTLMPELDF
# Sequence of Perilipin-5 (Homo sapiens) + 1-acylglycerol-3-phosphate O-acyltransferase ABHD5 (Homo sapiens) (Q8WTS1 whole entry, looked up): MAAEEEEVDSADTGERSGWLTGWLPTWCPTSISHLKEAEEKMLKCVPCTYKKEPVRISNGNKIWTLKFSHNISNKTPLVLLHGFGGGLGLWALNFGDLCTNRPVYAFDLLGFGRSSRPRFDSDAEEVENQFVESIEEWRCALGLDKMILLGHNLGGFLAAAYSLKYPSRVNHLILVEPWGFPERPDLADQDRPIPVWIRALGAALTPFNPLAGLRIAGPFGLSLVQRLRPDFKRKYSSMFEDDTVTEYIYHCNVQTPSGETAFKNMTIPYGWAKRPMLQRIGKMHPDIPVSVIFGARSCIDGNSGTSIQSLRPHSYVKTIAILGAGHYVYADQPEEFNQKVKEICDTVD
row,SMILES,inhibition
1,O=C(COc1ccc2c(-c3ccccc3)cc(=O)oc2c1)NCc1cccs1,9.91% (inactive)
2,Cc1ccc(S(=O)(=O)N2CCC(C(=O)N[C@@H](C)C(=O)NC3CCS(=O)(=O)C3)CC2)cc1 (stereo partly drawn),-6.13% (inactive)
3,c1ccc(Cn2ncc3c(Nc4ccccc4)ncnc32)cc1,-6.21% (inactive)
4,CC(C)=CC/C=C1\CCC(C(=O)O)C(C(=O)O)C1 (stereo not drawn),1.14% (inactive)
5,CCc1oc2ccccc2c1C(=O)c1cc(Br)c(O)c(Br)c1,50.7% (active)
6,COc1ccc(-c2cc(C(=O)N3CCOCC3)c3cc(C)ccc3n2)cc1,-3.27% (inactive)
7,CC(C)CN1CCN(Cc2ccc(C#CC(C)(C)O)cc2)CC1CCO (stereo not drawn),1.45% (inactive)
8,COc1ccccc1C(CC(=O)Nc1ccccc1C)c1ccc(OC(C)C)cc1 (stereo not drawn),1.65% (inactive)
9,CCN(CC)C(=O)c1sc(NC(=O)c2c(OC)cccc2OC)c(C#N)c1C,-4.18% (inactive)
10,CCCCNC(=O)NS(=O)(=O)c1ccc(C)cc1,-4.64% (inactive)
11,Cc1nonc1CN(C)C(=O)c1ccc(OC2CCN(C(=O)c3cccnc3)CC2)cc1,2.15% (inactive)
12,CN1/C(=C\C=Nc2ccccc2)C(C)(C)c2ccccc21,14.1% (inactive)
13,COc1ccc(C(=O)Nc2ccccc2C(=O)NCCCn2ccnc2)cc1,-6.29% (inactive)
14,COc1ccccc1-c1ccc(/C=C2/C=C(CC(C)C)OC2=O)o1,7.79% (inactive)
15,CC(=O)CCc1oc2ccccc2c1-c1ccccc1,-0.95% (inactive)
16,COc1ccc(N2CCN(C(=S)NCc3ccccc3)CC2)cc1,10.2% (inactive)
17,COC(=O)c1ccc(=O)n(Cc2ccco2)c1,18.6% (inactive)
18,O=C1N[C@@H](Cc2cnc[nH]2)C(=O)N2CCC[C@@H]12,-13.3% (inactive)
19,N#C/C(C(N)=O)=c1/ccc2c(c1)N1C3=C(CCCC3)CC3CCCCC31N=2 (stereo not drawn),25.4% (inactive)
20,Cc1[nH]c2ccccc2c1/C=C/c1nc2ccccc2c(=O)n1CCO,8.95% (inactive)
21,O=c1nc2sc3ccccc3n2c(=O)n1-c1ccc(Cl)cc1,5.72% (inactive)
22,COc1ccc(O)c(C2=Nc3ccccc3N=C(c3ccccc3)C2)c1,-11.4% (inactive)
23,Cc1cc(C)c(NC(=O)NC(=O)C(Cl)(Cl)Cl)c(C)c1,-18.5% (inactive)
24,CC(C)C12CN3CC(C(C)C)(CN(C1)C3c1ccccc1O)C2=O (stereo not drawn),0.76% (inactive)
25,CC12CCCCN1CCCc1c2[nH]c2ccccc12 (stereo not drawn),6.67% (inactive)

row,SMILES,inhibition
1,O=C1ON=C(c2ccc(Cl)cc2)/C1=C/c1ccc(O)cc1,70.2% (active)
2,CC(C)(C)N1NC2(CCCCC2)NC1=S,6.12% (inactive)
3,O=C(CCCN1C(=O)/C(=C\c2cccs2)SC1=S)Nc1ccccn1,-1.47% (inactive)
4,O=C(/C=C/c1ccc2c(c1)OCO2)c1ccccn1,55.7% (active)
5,N#C/C(=C\c1ccc(O)c(O)c1)C(=O)NCCCc1ccccc1,28.2% (inactive)
6,COc1ccc(Cc2noc(CN(C)CCN3CCc4ccccc4C3)n2)cc1OC,-5.39% (inactive)
7,CNc1nc(N(C)C)nc(N(C)C)n1,-0.61% (inactive)
8,CCOC(=O)c1c(C)oc2cc(Br)c(OC(C)C(=O)OCC)cc12 (stereo not drawn),-0.05% (inactive)
9,CC1(C)CC(NC(=O)C23CCC(C)(C(=O)C2=O)C3(C)C)CC(C)(C)N1 (stereo not drawn),-7.41% (inactive)
10,C[C@]12CC[C@@H]3c4ccc(O)cc4C(=O)C[C@H]3[C@@H]1CC[C@@H]2O,9.16% (inactive)
11,C=CCOc1ccc(C(=O)CC)cc1OC,-3.26% (inactive)
12,O=C(/C=C/c1ccco1)N1CCN(c2ccccc2)CC1,2.96% (inactive)
13,COc1ccc(/C=C2\CCn3c2nc2cc(C(=O)O)ccc2c3=O)cc1OC,-3.54% (inactive)
14,COc1ccc2cc(-c3nc4ccccc4n3C)c(=O)oc2c1,-5.19% (inactive)
15,C/C(=N/N1CCN(Cc2cccc3ccccc23)CC1)c1cccnc1,-8.01% (inactive)
16,CC(C)C[C@H](NC(=O)NC(C)C)C(=O)O,-0.17% (inactive)
17,COC(=O)c1ccc(C(=O)OC)c(NC(=O)C(C)C)c1,-13.5% (inactive)
18,COC(=O)[C@@H](N)CS,78.9% (active)
19,Cc1ccc(S(=O)(=O)NC(=O)Nc2cc(C)ccc2F)cc1,-7.32% (inactive)
20,O=C(NCCO)c1ccc2[nH]c3ccccc3c2c1,-4.84% (inactive)
21,COCCCN1C(=O)/C(=C\c2cccs2)C(C(=O)OC)=C1C,0.91% (inactive)
22,Cn1c(=O)[nH]c(=O)c2c1nc(NCc1ccco1)n2CCCc1ccccc1,-10% (inactive)
23,NC(=O)c1c(-c2ccccc2)oc2ccc(O)cc12,-5.91% (inactive)
24,COc1ccc2oc(=O)c(C(=O)Nc3ccccc3-c3ccccc3)cc2c1,-5.51% (inactive)
25,O=C(COc1ccc2ccc(=O)oc2c1)c1ccccc1,-3.28% (inactive)

row,SMILES,inhibition
1,O=C(NCc1ccc(N2CCCC2=O)cc1)c1ccc(F)cc1,7.2% (inactive)
2,CC1(c2ccccc2)CC(C)(C)N2C(=O)C(=O)c3cccc1c32 (stereo not drawn),59.8% (active)
3,O=C(CN1C(=O)/C(=C/c2cccc(Br)c2)SC1=S)Nc1cccnc1,52% (active)
4,CCOc1ccc(N2C(=O)CNC2=S)cc1,-13.8% (inactive)
5,COc1cc(OC)c2c(C)c(Cl)c(=O)oc2c1,-6.84% (inactive)
6,O=C(O)CCn1c(=S)n(CCC(=O)O)c2ccccc21,8.91% (inactive)
7,COc1ccc2nc(C)cc(Nc3ccccc3O)c2c1,-5.57% (inactive)
8,O=C(/C=C/c1ccccc1)NC(=O)c1ccccc1O,12.7% (inactive)
9,CC1(C)c2ccccc2N2CC(=O)NC21/C=C/c1ccco1 (stereo not drawn),50.2% (active)
10,COc1cccc(OCC(O)CO)c1 (stereo not drawn),-6.51% (inactive)
11,CCOC(=O)C1=C(C)N[C@@]2(O)c3ccccc3C(=O)[C@@]12O,10.3% (inactive)
12,COC(=O)c1cc(-c2ccc(C)o2)nc2ccccc12,72.8% (active)
13,O=C(O)c1cc(-c2ccccc2)nc2ccccc12,-2.12% (inactive)
14,O=C(NO)c1ccccc1O,-11.8% (inactive)
15,COc1ccccc1C(=O)Oc1ccc2c(c1)O/C(=C\c1ccncc1)C2=O,35.9% (inactive)
16,O=C(c1ccco1)N(CCC(c1ccccc1)c1ccco1)Cc1ccco1 (stereo not drawn),58.6% (active)
17,COc1ccc(C(=O)/C=C/c2cc(C(=O)O)cc3c2OCOC3)c(O)c1,70.3% (active)
18,COc1cccc2cc(-c3ccccc3)c(=O)oc12,-4.71% (inactive)
19,COc1ccc2c(c1)C=CC1(O2)N(CCO)c2ccccc2C1(C)C (stereo not drawn),50.9% (active)
20,CC(=Nc1ccccc1)C1=C(O)CCCC1=O,0.34% (inactive)
21,COc1ccc(CN2CCCCC2C(=O)Nc2ccc(OC)c(OCC(C)C)c2)cc1OC (stereo not drawn),-8.58% (inactive)
22,O=C(/C=C/Sc1ccccc1)c1ccccc1,85.6% (active)
23,Nc1ccc2cn[nH]c2c1,-10.6% (inactive)
24,O=C1C=CC(=O)C(C2=C3C(=O)N(CCc4ccccc4)CC(=O)N3CCC2)=C1,74.5% (active)
25,COc1cccc2c(=O)c(C/C=C(/C)Cl)c(C)[nH]c12,-0.4% (inactive)

row,SMILES,inhibition
1,COc1ccc(C)cc1S(=O)(=O)Nc1ccc(F)cc1,0.68% (inactive)
2,C/C(=N\NC(=O)c1ccccc1[N+](=O)[O-])c1ccc(Br)s1,-7.54% (inactive)
3,CC(=O)N(CCC(Cc1ccccc1)c1ccco1)Cc1ccco1 (stereo not drawn),39.1% (inactive)
4,O=C(c1ccccc1F)c1cc2c(cc1[N+](=O)[O-])OCCO2,2.64% (inactive)
5,Cc1ccc(CSCC(=O)NCCCN2CCOCC2)cc1,2.33% (inactive)
6,CC1(C)C2CCC1(C(=O)O)c1nc3ccccc3nc12 (stereo not drawn),-0.64% (inactive)
7,Cn1c(=O)oc2cc(S(=O)(=O)N3CCc4ccccc4C3)ccc21,-0.05% (inactive)
8,Cc1nnc(SCC(=O)N2CCCC(C(=O)c3ccc(Cl)cc3)C2)o1 (stereo not drawn),0.98% (inactive)
9,O=C(O)CCCCCN1C(=O)C(=O)/C(=C(/O)c2ccccc2)C1c1ccccc1 (stereo not drawn),-14.1% (inactive)
10,N#C/C(=C/c1ccccc1)C(=O)NCc1ccccc1,62.6% (active)
11,O=C(/C=C/c1ccc2c(c1)OCCCO2)c1ccc2ccccc2c1O,26.6% (inactive)
12,O=C(CCCN1C(=O)/C(=C\c2cccc(Br)c2)SC1=S)Nc1cccnc1,28.1% (inactive)
13,CC(C)C[C@H](NC(=O)[C@@H]1Cc2ccccc2CN1C(=O)OC(C)(C)C)C(=O)NCC1CCC(C(=O)O)CC1 (stereo partly drawn),-1.68% (inactive)
14,CC(C)CCOCC(=O)Nc1cccc(C(=O)O)c1,-0.57% (inactive)
15,CC(=O)Nc1ccc2[nH]c(C)c(CC=C(Cl)Cl)c(=O)c2c1,-10.7% (inactive)
16,COc1cc(C2Nc3ccccc3NC3=C2C(=O)CC(c2ccc(OC)c(OC)c2)C3)ccc1O (stereo not drawn),1.84% (inactive)
17,CCn1c2ccccc2c2cc(CC(N)=O)ccc21,-7.62% (inactive)
18,O=C1CCCN1CCCn1cnc2c([nH]c3ccc(F)cc32)c1=O,1.78% (inactive)
19,OC[C@@H](O)[C@@H](O[C@H]1O[C@H](CO)[C@@H](O)[C@H](O)[C@H]1O)[C@H](O)[C@@H](O)CO,-8.59% (inactive)
20,O=C(O)C1Cc2ccccc2CN1S(=O)(=O)c1ccccc1 (stereo not drawn),3.15% (inactive)
21,CC(=O)N/C(=C/c1ccc2c(c1)OCO2)C(=O)NCCO,2.23% (inactive)
22,CC1=CC(C)(C)N2C(=O)C3(NCCc4c3[nH]c3ccccc43)c3cc(C)cc1c32 (stereo not drawn),-1.07% (inactive)
23,O=C(O)Cc1ccc(O)c(F)c1,-5.48% (inactive)
